# Screens from PubChem.
# Rv3671c protease – inhibitors of M. tuberculosis serine protease Rv3671c | P9WHR9 | inhibition, % at 5.96 µM | actives 0.048% (n = 320,000); in the data active means inhibition above about 38%;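 further: extracellular domain of Rv3671c used as enzyme; 0% = enzyme with DMSO and 100% = no enzyme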
# Mtb UGM inh – blocks M. tuberculosis UGM enzyme | P9WIQ1 | actives 0.06% (n = 320,000) | purified UGM, fluorescence polarization probe displacement | inhibition, % at 10 µM; in the data active means inhibition above about 10%, passing the limit was not always enough
# Mtb bLac sens – beta-lactam sensitization of Mtb H37Rv; M. tuberculosis H37Rv growth with meropenem, percent inhibition; inhibition, % at 25 µM; actives 0.27% (n = 330,000); call rule not given here;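 further: growth measured after seven days incubation then overnight dye step; 0% = bacteria only wells and 100% = bacteria with antibiotic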
# FadD28 binding – M. tuberculosis FadD28 bisubstrate binding inhibition. FadD28 bisubstrate probe binding, fluorescence polarization. inhibition, % at 12.5 µM. actives 0.22% (n = 360,000). AID 588549; in the data active means inhibition above about 8.5%, passing the limit was not always enough
# FBA Mtb inh – inhibitors of M. tuberculosis fructose-bisphosphate aldolase. P9WQA3. actives 2.3% (n = 360,000). purified M. tuberculosis FBA, fluorescence read-out. AID 588726. inhibition, % at 1 µM; in the data active means inhibition above about 27%;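 further: 0% = vehicle and 100% = reference inhibitor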
# Target sequence (P9WQA3 whole entry, looked up): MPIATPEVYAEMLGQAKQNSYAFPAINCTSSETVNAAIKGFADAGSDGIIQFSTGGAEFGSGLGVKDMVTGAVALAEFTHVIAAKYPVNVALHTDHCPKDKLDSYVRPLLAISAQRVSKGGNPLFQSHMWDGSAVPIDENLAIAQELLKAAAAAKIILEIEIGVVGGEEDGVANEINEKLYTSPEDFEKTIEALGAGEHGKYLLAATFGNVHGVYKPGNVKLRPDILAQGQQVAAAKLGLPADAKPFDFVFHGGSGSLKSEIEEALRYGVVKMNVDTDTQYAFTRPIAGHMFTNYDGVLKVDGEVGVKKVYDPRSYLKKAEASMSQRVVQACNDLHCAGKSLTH
# GDH-TPI inh – GDH-TPI coupled enzyme inhibition counter-screen; inhibition, % at 4.8 µM; GDH-TPI coupled enzyme counterscreen, NADH absorbance; AID 588335; actives 1.2% (n = 360,000); in the data active means inhibition above about 30%;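 further: 0% = DMSO wells and 100% = wells lacking the enzyme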
# * = called active by the depositor; · = no result shown; + = active, no number. The list is not random: actives were taken first. Their share in the collection is about 3.7%.
SMILES,Rv3671c protease,Mtb UGM inh,Mtb bLac sens,FadD28 binding,FBA Mtb inh,GDH-TPI inh
O=C(Nc1ccc(C(=O)O)cc1)/C(=C\c1ccc2c(c1)OCO2)NC(=O)c1ccccc1,-5.1,3.0,-1.5,0.1,3.8,36.0*
COc1ccc(S(=O)(=O)N2CCOC2CNC(=O)C(=O)NCc2ccc3c(c2)OCO3)cc1C (stereo not drawn),·,·,·,-5.0,-4.0,0.0
N[C@@H](Cc1cc(I)c(O)c(I)c1)C(=O)O,-6.5,0.9,-7.3,10.0*,0.8,22.7
COC(=O)c1ccc(NC(=S)NC2c3ccccc3CC2O)cc1 (stereo not drawn),-3.1,-2.4,-3.4,21.9*,-4.9,-3.8
OCCCCNc1cccc2ccccc12,-2.6,-1.0,4.2,-0.4,161.2*,9.2
CCN(C(=O)COC(=O)c1ccc(O)cc1O)c1c(N)n(Cc2ccccc2)c(=O)[nH]c1=O,-7.0,10.2*,7.2,·,1.6,1.1
COc1cc(/C=N/N=C2/NC(=O)C(c3ccccc3)S2)ccc1O (stereo not drawn),0.9,-1.6,1.5,-1.1,-4.5,53.7*
COc1ccc(/C=C/C(=O)OCC(=O)NC2CCCCCCC2)cc1,-5.0,-1.0,77.4,0.7,-2.2,5.4
Cc1cc(C)cc(COc2ccc3c(C)c(CC(=O)O)c(=O)oc3c2C)c1,1.6,-1.2,-0.1,-4.0,9.3,14.0
N=c1c(C(=O)NCc2ccc(F)cc2)cc2c(=O)n3ccccc3nc2n1Cc1ccco1,9.5,-0.2,95.4,-8.8,38.0*,6.7
N=c1n(CCN2CCCC2)c2ccccc2n1CC(O)c1ccco1 (stereo not drawn),-1.7,40.7*,-1.6,0.1,1.8,5.8
COc1ccc2oc(=O)c(C(=O)Nc3ccccc3O)cc2c1,-0.8,0.9,63.0,-4.1,-8.2,-0.3
CCOC(=O)COc1ccc2c3c(c(=O)oc2c1C)CCC3,-9.2,-0.9,84.1,-5.1,17.1,6.8
Cc1ccc(OCC(=O)NCCCNC(=O)c2ccncc2)cc1,5.1,0.7,0.4,-0.1,0.2,-7.6
CCCCC(=O)Nc1ccc2oc(-c3cccnc3)nc2c1,5.0,-2.4,-9.7,-4.4,141.0*,-0.8
O=C(Nc1cccc(F)c1)/C(=C\c1ccco1)NC(=O)c1cccs1,-5.0,1.8,2.4,-2.8,-0.3,8.3
Cc1ccn2c(NC(=O)c3cccs3)c(-c3ccccc3)nc2c1,-3.8,-1.5,-1.4,-4.2,1.4,13.2
Cc1cc(/C=C(\C#N)C(=O)O)c(C)n1-c1ccc(Br)cc1,-11.3,1.0,-2.8,-5.6,-0.2,32.4*
CC(=O)C(C)Oc1ccc2c3c(c(=O)oc2c1)CCCCC3 (stereo not drawn),3.8,-0.5,1.4,-3.1,176.2*,12.4
CCN(CC)C(=O)CN1C(=O)C2(NC(=O)c3ccccc3N2)c2ccccc21 (stereo not drawn),10.3,0.7,3.4,0.5,12.5,6.9
COC(=O)c1ccc(C(=O)OC)c(NC(=S)N2CCC(C)CC2)c1,-5.2,-4.6,2.9,1.6,23.0,7.7
COc1ccc(OCC(=O)N/N=C/c2cccn2-c2cccc(C(=O)O)c2)cc1,·,·,·,0.8,-0.5,13.4
O=C(COC(=O)COc1ccccc1)Nc1cccc([N+](=O)[O-])c1,0.2,1.2,-0.8,2.7,0.1,3.4
CCCCOC(=O)Nc1nnc(/C=C/c2ccc(OC)cc2)s1,2.0,-2.4,4.4,-0.3,16.6,19.9
COc1cccc(C(=O)c2ccccc2C(=O)O)c1,·,·,·,-2.0,-1.6,·
SMILES,Rv3671c protease,Mtb UGM inh,Mtb bLac sens,FadD28 binding,FBA Mtb inh,GDH-TPI inh
CC(=O)Nc1ccc(S(=O)(=O)C(C#N)c2nc3ccccc3nc2NCCCO)cc1 (stereo not drawn),-12.2,0.7,-4.2,-2.3,+,23.7
O=C1NC(=O)N(Cc2ccc(F)cc2)C(=O)/C1=C\c1ccc([N+](=O)[O-])s1,-96.9,0.7,99.3,28.5*,-3.4,29.7
COC(=O)CNC(=O)c1ccc(=O)oc1,11.8,-2.3,-3.6,0.3,9.1,63.3*
Cc1cc(C)nc(N/N=C/C2=C(N3CCOCC3)C(=C/c3ccccc3)/CC2)n1,2.0,0.9,97.8,-1.0,-0.3,31.8*
Nc1cccc(-c2nc3ccc(C(=O)c4ccccc4)cc3[nH]2)c1,2.0,-1.0,-3.7,-0.2,1.8,16.3
COc1cc2cc(CN(Cc3cccnc3)C(=O)Nc3ccccc3)c(=O)[nH]c2cc1OC,1.5,-3.0,-2.7,-8.5,10.1,-2.8
CCCOC(=O)c1c(N)n(Cc2cccs2)c2nc3ccccc3nc12,-7.8,-1.3,13.7,-11.4,173.3*,10.6
C[C@H]1CN([C@@H](C)CO)S(=O)(=O)c2ccc(C#CC3CC3)cc2O[C@@H]1CN(C)S(C)(=O)=O,·,·,·,-3.6,-1.9,-3.8
COc1c(C)cc(C(=O)C2CCCN(C3CCOCC3)C2)cc1C (stereo not drawn),-2.2,2.4,-15.5,-1.2,1.2,13.4
CCOC(=O)Cc1csc(NC(=O)/C=C/c2ccc(Br)o2)n1,-16.7,-1.9,-1.3,1.6,-2.6,75.3*
CC(=O)NC1CC2CCCC(C1)N2CC(=O)N1CCCc2ccccc21 (stereo not drawn),2.7,-0.7,-10.1,-1.3,2.0,5.0
Cc1cccn2c(=O)cc(COC(=O)C(C)Oc3ccccc3)nc12 (stereo not drawn),-3.8,0.5,28.1,-0.6,3.9,4.1
CN1C(=O)NC(c2ccc(O)cc2)C(C(=O)c2cccs2)C1(O)C(F)(F)F (stereo not drawn),3.7,0.9,-1.1,-1.0,-3.6,43.4*
CC(/C=N/n1c(-c2cccnc2)n[nH]c1=S)=C\c1ccco1,5.7,1.6,-14.2,-0.8,·,·
CCOC(=O)C1CCN(C(=O)Nc2ccc3snnc3c2)CC1,-5.7,-0.8,-17.8,-0.7,10.0,7.1
COc1cc(/C=N/NC(=O)c2cccc(N3CCCC3=O)c2)ccc1O,1.2,-0.6,-9.3,1.3,0.2,39.6*
CCCCCCC[n+]1ccc(-c2cc[n+](CCCCCCC)cc2)cc1,-3.5,-1.6,98.9,-0.4,2.4,4.9
CN(C)N=Nc1nc2c([nH]1)c(=O)n(C)c(=O)n2C,7.6,-5.7,-1.7,-1.8,-0.7,19.2
CC[C@H](C)/C=C(C)/C=C/C1=CC2=C(Cl)C(=O)[C@](C)(OC(C)=O)C(=O)C2=CO1,8.8,·,5.7,17.2*,5.1,22.9
Cc1coc2cc3oc(=O)c(CCC(=O)NCC(=O)O)c(C)c3cc12,·,2.6,-1.2,·,27.6*,13.6
Cc1cccc(-c2nc3cc(NC(=O)C4CCCO4)ccc3o2)c1 (stereo not drawn),2.0,3.8,-7.2,-3.2,114.2*,-4.1
COc1ccc(-c2cc(=O)c3c(OC)c(OC)c(OC)c(OC)c3o2)cc1OC,0.7,-1.0,5.9,-2.1,7.4,32.4*
CSc1ccc(C2N=C(c3ccccc3)NO2)cc1 (stereo not drawn),-5.1,1.0,-2.0,0.2,4.3,-4.2
Cc1ccsc1C1Nc2ccccc2C(=O)N1O (stereo not drawn),0.3,-5.3,-1.7,-2.7,0.3,0.0
O=C(O)c1cccc2c1-c1ccc(Cl)cc1C2,·,·,·,-0.2,-1.2,-8.5
COC(=O)Cc1[nH]n(-c2ccccc2)c(=O)c1C=Nc1ccc(C)cc1,1.3,-2.0,40.5,-0.8,2.6,40.0*
CN(C(=O)COC(=O)c1ccc(Cl)cc1N)C1CCS(=O)(=O)C1 (stereo not drawn),-3.4,1.5,-15.4,-0.4,66.6*,5.1
Cc1ccc(-c2cc(C(=O)O)c3sc(N4CCCCC4)nc3n2)cc1,-81.8,0.6,3.0,-4.5,163.2*,14.0
